High-throughput results deposited in PubChem BioAssay by several laboratories.
CRFBP-R2 block – antagonists of CRF-BP/CRF-R2 complex, primary screen, cell-based, HEK293, calcium dye fluorescence, uHTS | CRF-induced calcium fluorescence | inhibition, % at 11.8 µM | 350,000 compounds, 0.59% hits | AID 588475, 2011;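 active = inhibition of the ligand-induced calcium signal above about 50% at the single tested concentration, limit read from the data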
ANO1 activ – TMEM16A chloride channel activators or potentiators, primary screen, cell-based, HTS. HEK293 TMEM16A/YFP-H148Q/I152L, iodide quench fluorescence; hits give low values. B-score at 10 µM. 340,000 compounds, 0.3% hits;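 active = fluorescence-ratio B-score plate-corrected deviation score at least 3 library SD below zero, with starting fluorescence score within 5 deviations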;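 also: channel opened by trigger with iodide after compound preincubation; score built on the fluorescence ratio of max minus min over baseline; more negative score means more quench and so TMEM16A activation or potentiation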
NR3A LBD binder – binders of NR3A ligand-binding domain, primary screen, biophysical, differential scanning fluorimetry, uHTS; Glutamate receptor ionotropic, NMDA 3A (GRIN3A) ligand-binding domain; NR3A LBD differential scanning fluorimetry, Tm shift; 0% = protein alone, 100% = glycine-bound protein; Tm shift relative to glycine control, % at 25 µM; 340,000 compounds, 2.5% hits;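 active = melting temperature shift of at least 10% of the positive control shift, at one fixed dose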
CRFR2-BP ag – agonists of CRF-BP/CRF-R2 complex, primary screen, cell-based, HEK293, calcium dye fluorescence, uHTS. CRF-binding protein / CRF receptor 2 complex (human). calcium dye fluorescence (FLIPR); percent of saturating CRF peptide response. activation, % at 13.2 µM. 350,000 compounds, 0.46% hits;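 active = activation of at least 50%, plus an integration ratio under a set limit after plate pattern correction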;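 also: plate controls were neutral control wells without compound for no effect and CRF at EC100 for full effect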
MPTP block – mitochondrial permeability transition pore inhibitors, primary screen, biochemical, isolated mouse mitochondria, absorbance; Ca2+ swelling absorbance, 30 min; inhibition, % at 10 µM; 360,000 compounds, 1.4% hits;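 active = inhibition of 50% or more, scaled per plate between neutral and stimulator controls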;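 also: 0% = DMSO wells given calcium and 100% = 1 mM EGTA wells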
TMEM16A inh – TMEM16A chloride channel inhibitors, primary screen, cell-based, HTS | Anoctamin-1 (Mus musculus), Q8BHY3 | HEK293 TMEM16A/YFP iodide influx fluorescence, ionomycin | normalized B-score (activity score, 25-100; higher = stronger inhibition) at 10 µM | 310,000 compounds, 1.2% hits;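 active = ratio plate-corrected score three or more library SD toward inhibition, starting fluorescence score within five deviations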;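 also: score derived from kinetic fluorescence span divided by baseline fluorescence per well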
TMEM16A reconf – TMEM16A chloride channel inhibitors, confirmation, cell-based, re-confirmation; 2,300 compounds, 39% hits; HEK293 TMEM16A/YFP-H148Q, iodide quench fluorescence; ionomycin added to raise cell calcium; AID 652189, 2013; shares compounds with TMEM16A inh; inhibition, % at 10 µM;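 active = mean duplicate percent inhibition, scaled so buffer wells are 0 and the reference blocker 100, over three buffer SD above buffer mean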
TMEM16A Ca cntr – calcium mobilization in TMEM16A/YFP HEK293 cells, confirmation, counter-screen for TMEM16A inhibitor project; shares compounds with TMEM16A inh; Fluo4 calcium mobilization; calcium response (% of ionomycin), % at 10 µM; 2,300 compounds, 2% hits; AID 652231, 2013;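 active = duplicate-averaged calcium signal over 20% of the ionomycin maximum, relative to buffer baseline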;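 also: each well's signal is peak minus trough fluorescence divided by its pre-addition baseline; 0% = buffer wells and 100% = ionomycin wells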
Parental YFP cnt – iodide YFP quench changes in parental YFP-HEK293, counter-screen for TMEM16A inhibitor project, cell-based | YFP ratio F(max-min)/F0 at 10 µM | 2,300 tested, under 10 active | ionomycin | AID 652233, 2013 | shares compounds with TMEM16A inh;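 active = yellow fluorescent protein signal ratio exceeding the buffer control mean by over 5 SD of those controls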;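 also: ratio is mean of duplicate wells from kinetic YFP trace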
ClC-1 rat inh – ClC-1 chloride channel inhibition, selectivity assay for TMEM16A inhibitor project, cell-based, voltage-dependent ClC-1; shares compounds with TMEM16A inh; 2,300 tested, under 10 active; ratio percent, % at 10 µM; CHO ClC-1-YFP, iodide influx fluorescence quench; iodide control reads 0, buffer control 100; AID 652236, 2013;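 active = duplicate-mean ratio percent above the mean of iodide-only control wells, which defines zero, plus 5 of their SD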;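 also: higher percent means stronger block of ClC-1 iodide influx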
Target sequence (P35524 whole entry, looked up): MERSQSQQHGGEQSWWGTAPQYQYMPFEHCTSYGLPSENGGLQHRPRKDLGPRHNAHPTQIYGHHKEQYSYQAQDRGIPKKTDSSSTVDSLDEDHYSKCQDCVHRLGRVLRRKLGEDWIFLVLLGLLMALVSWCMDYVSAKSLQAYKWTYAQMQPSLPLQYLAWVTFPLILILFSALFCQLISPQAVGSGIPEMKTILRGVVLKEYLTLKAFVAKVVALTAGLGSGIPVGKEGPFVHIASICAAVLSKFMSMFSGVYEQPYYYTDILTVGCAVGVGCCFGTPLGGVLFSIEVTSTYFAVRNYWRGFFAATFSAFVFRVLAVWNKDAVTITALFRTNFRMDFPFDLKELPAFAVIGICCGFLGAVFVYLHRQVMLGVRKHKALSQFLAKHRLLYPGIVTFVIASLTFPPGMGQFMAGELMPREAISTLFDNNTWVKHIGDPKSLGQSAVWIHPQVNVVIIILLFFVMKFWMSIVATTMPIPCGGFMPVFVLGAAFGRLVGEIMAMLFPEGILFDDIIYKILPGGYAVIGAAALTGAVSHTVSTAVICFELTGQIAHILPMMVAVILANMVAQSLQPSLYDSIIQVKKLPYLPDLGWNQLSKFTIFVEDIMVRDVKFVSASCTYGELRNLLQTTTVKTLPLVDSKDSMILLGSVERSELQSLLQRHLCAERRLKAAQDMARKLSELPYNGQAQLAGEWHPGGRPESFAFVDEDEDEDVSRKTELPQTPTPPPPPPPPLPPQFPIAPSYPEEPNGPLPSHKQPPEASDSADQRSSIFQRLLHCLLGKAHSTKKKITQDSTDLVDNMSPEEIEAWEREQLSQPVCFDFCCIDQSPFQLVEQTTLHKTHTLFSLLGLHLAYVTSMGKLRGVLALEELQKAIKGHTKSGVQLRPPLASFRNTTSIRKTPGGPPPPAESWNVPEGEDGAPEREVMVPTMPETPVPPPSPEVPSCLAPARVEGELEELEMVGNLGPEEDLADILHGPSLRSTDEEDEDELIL
* marks the source's active call; other numbers are inactive results; i = inactive; / = not tested or not shown. In the library only some 5.1% were active in any assay of this set; here they are far more common.

SMILES	CRFBP-R2 block	ANO1 activ	NR3A LBD binder	CRFR2-BP ag	MPTP block	TMEM16A inh	TMEM16A reconf	TMEM16A Ca cntr	Parental YFP cnt	ClC-1 rat inh
CCCCOC(=O)C1=C(C)Nc2ncnn2C1c1ccc(OCC)c(OC)c1 (configuration not stated)	5	i	-3	-1	0	25*	i	i	-1.1	0
Cc1ccc(S(=O)(=O)N2C[C@H]3C(=O)C[C@@H](c4cccc(Cl)c4)N(S(=O)(=O)c4ccc(C)cc4)[C@H]3C[C@H]2c2ccccc2)cc1	3	/	/	0	0	/	/	/	/	/
CS(=O)(=O)N1CCc2cc(S(=O)(=O)Nc3ccc4c(c3)OCCO4)ccc21	-2	i	7	4	12	i	/	/	/	/
C/C=C1\COC(C(=O)NCc2cccc(OC)c2OC)(C(F)(F)F)C=C1C=C1CCCCC1 (configuration not stated)	7	i	3	2	0	25*	i	i	-1	-14
N#Cc1nc(-c2ccccc2Cl)oc1N1CCCCC1	4	i	10	-2	2	25*	i	i	-1	-7
c1ccc(Nc2nc(NCC3CCCO3)c3ccccc3n2)cc1 (configuration not stated)	-25	i	-3	-1	10	100*	i	i	-1.1	-14
CC(NC(=O)C1CCC1)c1ccc2c(c1)OCO2 (configuration not stated)	3	i	-1	-5	1	25*	i	i	-0.89	-5
Cc1csc(SCC(=O)Nc2nc(-c3ccccc3)cs2)n1	13	i	-7	-3	0	100*	i	i	-1	-5
Cc1ccc(S(=O)(=O)Nc2ccc(N3CCCCC3)cc2)cc1	0	i	0	0	-1	i	/	/	/	/
COc1ccc(C(CNC(=O)CCNC(=O)c2ccc(Br)cc2)N2CCOCC2)cc1 (configuration not stated)	-12	i	-2	4	-1	i	/	/	/	/
Cc1c(NC(=O)C(C)Sc2ccccc2)c(=O)n(-c2ccccc2)n1C (configuration not stated)	16	i	1	-3	-1	i	i	i	-0.82	-8
O=C(O)CN1C(=O)C2(OCCCO2)c2ccccc21	-10	i	2	0	-2	i	/	/	/	/
COc1ccccc1-c1cc(C(=O)NC(C)C)no1	27	i	-1	-8	0	i	/	/	/	/
O=c1[nH]c2ccccc2nc1/C=C/c1ccc(F)cc1	-112	i	-4	35	-1	i	i	i	-1.1	23
COc1ccc(-c2cc(C(F)(F)F)c3c(=O)n(-c4ccccc4)[nH]c3n2)cc1	50	i	0	0	31	100*	23%*	i	-1.2	-4
COc1ccc(N(C(=O)CNC(=O)c2cccs2)C(C(=O)NCC2CCCO2)c2ccccc2)c(OC)c1 (configuration not stated)	-7	i	-2	0	1	i	/	/	/	/
CC1CN(Cc2ccccc2)C(=S)N(c2ccccc2)C1=O (configuration not stated)	-5	i	-1	0	0	/	/	/	/	/
CCOC(=O)c1ccc(-c2c(C)cc3oc(=O)cc(-c4ccccc4)c3c2C)cc1	-9	i	0	7	-2	/	/	/	/	/
CN=C1S/C(=C\c2ccc(O)c(OC)c2)C(=O)N1C	3	i	1	2	0	i	/	/	/	/
O=C(COC(=O)CNS(=O)(=O)c1ccc(Br)cc1Cl)NCCc1ccccc1	21	i	2	0	1	i	/	/	/	/
COc1ccccc1C(=O)NC(=O)COC(=O)c1ccc(C)o1	-8	i	2	0	-1	i	/	/	/	/
CC1CCCCN1C(=O)COC(=O)C1CCN(S(=O)(=O)c2c(Cl)cccc2Cl)CC1 (configuration not stated)	5	i	0	0	2	i	/	/	/	/
CC(=O)c1cccc(NC(=O)c2ccc(CN3CCc4ccccc4C3)cc2)c1	-9	i	-2	1	0	i	20%*	i	-0.96	-11
CCc1ncc(CO)n1Cc1cccc2ccccc12	2	/	/	0	0	/	/	/	/	/
CCN1CCN(C(c2cc3cccc(C)c3[nH]c2=O)c2nnnn2Cc2ccccc2)CC1 (configuration not stated)	-2	i	0	3	-1	25*	i	i	-0.97	-4
SMILES	CRFBP-R2 block	ANO1 activ	NR3A LBD binder	CRFR2-BP ag	MPTP block	TMEM16A inh	TMEM16A reconf	TMEM16A Ca cntr	Parental YFP cnt	ClC-1 rat inh
COc1ccc(-n2ncc3c(NC(C)C)ncnc32)cc1	-3	i	1	-1	0	i	/	/	/	/
CCc1ccc([C@H]2[C@@H]3C(=O)C[C@@H]4C(=O)N(C5CCCCC5)C(=O)[C@@H]4[C@@H]3CN2S(=O)(=O)c2ccc(C)cc2)cc1	/	/	/	/	1	/	/	/	/	/
COc1ccc(OC)c2c1sc(=NC(=O)C1CC1)n2C	-10	i	0	0	1	i	/	/	/	/
O=C(Nc1cccs1)Nc1ccc(F)cc1F	-2	i	-4	1	18	i	/	/	/	/
COc1cccc(/C=C2\CCC(C3CCCC3)C2=O)c1OC (configuration not stated)	-12	i	-1	4	-1	25*	18%*	i	-0.98	-8
O=C(c1ccncc1)N1CCc2ccccc2C1	-2	i	0	1	0	i	/	/	/	/
